# Measurements from PubChem BioAssay (NCATS).
# A number with no mark means an inactive call. A call without a number means that no potency is given here. The source made the active and inactive calls. Calls come from the whole dose curve; as a rule, active = well fitted inhibition curve with a large enough effect; inconclusive = small, poorly fitted or top-dose-only effect; inactive = flat fitted curve, though single readings scatter.
# Tested on: Nanoluciferase (engineered Oplophorus gracilirostris luciferase)
# Assay: Primary Nanoluciferase (NLuc) qHTS assay for identification of artifact compounds. (AID 1845222)
# Details: NLuc-conditioned medium, Nano-Glo luminescence, 5 min; series mostly up to 54.1 µM
# Excerpt: PI: Alexander Tropsha Ph.D.
# UNC Eshelman School of Pharmacy
# University of North Carolina, Chapel Hill, North Carolina
# Hits from high-throughput screening (HTS) of chemical libraries are often false positives due to their interference with the assay detection technology. In response to this problem, we generated the largest publicly available library of chemical liabilities and developed a free webtool to predict HTS artifacts, both of which are described herein. More specifically, we generated, curated, and integrated HTS datasets for thiol reactivity, redox activity, and luciferase (firefly and nano) activity. Using these curated datasets, we developed and validated several Quantitative Structure-Interference Relationship (QSIR) models to predict nuisance behavior. […] These models were employed for virtual profiling of the National Center for Advancing Translational Science's (NCATS) in-house library, and 256 compounds for each assay were selected for the experimental validation of nuisance behavior. The BA for these external predictions ranged from 58 to 78% for compounds within the applicability domains of the models. […] The models developed in this study, along with aggregation models previously developed by our group (SCAM Detective) were implemented in "Liability Predictor," an online tool which may be used as part of chemical library design or for triaging HTS hits. Both the models and the curated datasets are publicly available at https://liability.mml.unc.edu/.
# SEQUENCE No. (e.g., 1, 2, 3, etc.); […] (e.g., Cells, Incubation, Reagent, etc.); VALUE; DESCRIPTION.
# 1; Reagent; 2 uL; Nanoluciferase media.
# 2; Compounds and control; 16 nL; Kalypsis pin tool (Wako USA) equipped with a 1536-well pin head.
# 4; Reagent; 2 uL; Luciferase enzyme.
# 6; Detection; Luminescence, ViewLux microplate reader.
# NOTES (numbers refer to Sequence numbers above)
# 1. Medium was collected from the culture flasks of NLuc-expressing S16 cells (80% confluent) prior to cell plating, filtered through a 0.22um filter, and frozen at -20C prior to use. Media was diluted (1:55) and 2 uL was dispensed into all wells of a 1536-well assay plate (solid-bottom white plate; Greiner Bio One, Monroe, NC).
# 2. A Wako Pin-tool (Wako Automation, Richmond, VA) was used to transfer 16 nL of compounds (consisting of 7-plates in qHTS format, final concentration range 18.3 nM to 114 uM) or control Cilnidipine (final concentration range 623 nM to 80 uM).
# 3. 15 min. incubation at room temperature protected from light.
# 4. 2 uL of NLuc substrate (1:100 in Nano-Glo luciferase buffer; Nano-Glo luminescence assay, Promega, Madison, WI) was dispensed for a final assay volume of 4 uL.
# 5. Plates were centrifuged (121xg, 15 seconds) and incubated for 5 minutes.
# 6. Samples were read for luminescence on a ViewLux CCD imager (PerkinElmer). Data were normalized to no-enzyme (0% activity) and no-inhibitor (DMSO; 100%) controls and the resulting percent inhibition data were fitted to a 4-parameter Hill equation using NCATS in-house software.
# Potency is the fitted concentration of half-maximal effect.
SMILES,"activity, negative = inhibition",Potency
CC[C@@H]1/C=C/C=C/C[C@H](C)C(O)[C@](C)(O)C(=O)[C@H](C)C(O)[C@H](C)C(=O)[C@H](C)[C@@H](O)[C@H](C)/C=C/C(=O)O[C@H]2[C@@H](C)[C@@H](CC1)O[C@]1(O[C@H](C[C@H](C)O)[C@H](C)CC1=O)[C@@H]2C (stereo not given in full),-0.681% [at 11.6 µM],–
Clc1ccc([C@]23CNC[C@H]2C3)cc1Cl,–,inactive
C/C=C(/C)C1C=CC2CC(C)CC(C)C2C1/C(O)=C1\C(=O)NC(CC(C)(O)C(=O)O)C1=O (stereo not given),–,inactive
C[C@H]1CCC/C=C/C2C[C@H](O)C[C@H]2[C@H](O)/C=C/C(=O)O1 (stereo not given in full),–,inactive
C[C@@H]1O[C@@H](O[C@H]2CC[C@@]3(C)C(CC[C@@H]4C3CC[C@]3(C)[C@@H](C5=CC(=O)OC5)CC[C@]43O)C2)[C@H](O[C@@H]2O[C@H](CO)[C@@H](O)[C@H](O)[C@H]2O)[C@H](O)[C@H]1O (stereo not given in full),–,inactive
CCC(C)(O)C1(C(=O)O)COC(=O)C1 (stereo not given),–,inactive
C=C(CO)C(=O)O[C@H]1CC(=C)[C@@H]2C[C@H](O)C(=C)[C@@H]2[C@H]2OC(=O)C(=C)[C@@H]21,–,inactive
C[C@H](Nc1ncnc2nc[nH]c12)c1nc2ccc(F)cc2c(=O)n1-c1ccccc1,–,inactive
CN(C)c1cc2c(cc1Sc1nc3c(N)nccc3n1CCNCC(C)(C)C)OCO2,–,inactive
NC(=O)c1ncn2c1CN=C(c1ccccc1Br)c1cc(F)ccc1-2,–,inactive
COc1cc2c(c(OC)c1OC)-c1ccc(SC)c(=O)cc1[C@@H](NC(C)=O)CC2,–,19 µM (active)
COC[C@]12CN(C)C3C4[C@H](OC)[C@H]1C3(C(OC)C[C@H]2O)[C@H]1C[C@@]2(O)[C@H](OC(=O)c3ccccc3)[C@@H]1[C@]4(O)[C@@H](O)[C@@H]2OC (stereo not given in full),–,inactive
CCCCCn1cc(C(=O)c2cccc3ccccc23)c2ccccc21,–,inactive
C#CCO[C@H]1CN2CCC1CC2,–,inactive
CC(=O)OC[C@]12C[C@H](OC(=O)CC(C)C)C(C)=C[C@H]1O[C@@H]1[C@H](O)[C@@H](O)[C@@]2(C)[C@]12CO2,–,inactive
C=C1[C@@H](C)[C@H]2[C@H](Cc3ccccc3)NC(=O)[C@]23[C@H](OC(C)=O)/C=C/[C@](C)(O)C(=O)[C@@H](C)C/C=C/[C@H]3[C@@H]1O,–,inactive
C[C@]12CC[C@H]3[C@@H](CCC4=C/C(=N/OCC(=O)O)CC[C@@]43C)[C@@H]1CC[C@@H]2O,–,inactive
CC1CCCCCC(=O)c2c(O)cc(O)cc2CC(=O)O1 (stereo not given),–,inactive
CN1C[C@@H]2CN(c3ccc(-c4ccccc4)nn3)C[C@@H]2C1,–,inactive
CO[C@H]1C[C@H](O[C@H]2CC[C@@]3(C)C(=CCC4C3CC[C@]3(C)[C@@H](C5=CC(=O)OC5)CC[C@]43O)C2)O[C@@H](C)[C@@H]1O[C@@H]1O[C@H](CO[C@@H]2O[C@H](CO)[C@@H](O)[C@H](O)[C@H]2O)[C@@H](O)[C@H](O)[C@H]1O (stereo not given in full),3.27% [at 11.6 µM],–

SMILES,"activity, negative = inhibition",Potency
COC(=O)C12C(=O)C(C)(O)C(=O)C1(C)C(C)=CC1C3(C=O)CCC(OC(C)=O)C(C)(C)C3CCC12C (stereo not given),–,inactive
C[C@]12CC[C@H](O)C[C@@H]1CC[C@@H]1[C@@H]2CC[C@]2(C)[C@@H](C3=CC(=O)OC3)CC[C@]12O,–,inactive
CCC1(O)CCC2C3CCC4=CC(=O)CCC4C3CCC21CC (stereo not given),–,inactive
C[C@@H]1O[C@@H](O[C@H]2CC[C@@]3(C)C(CC[C@@H]4C3CC[C@]3(C)[C@@H](C5=CC(=O)OC5)CC[C@]43O)C2)[C@H](O)[C@H](O)[C@H]1O (stereo not given in full),–,inactive
CC1=CC2/C=C(\C)CCC(O)C(O)/C=C/C(=O)C23C(=O)NC(CC(C)C)C3C1C (stereo not given),–,inactive
C=C(C)[C@@]12O[C@@H]1[C@@]1(C)C(=C[C@H]2O)CC[C@@H](O)[C@@H]1C,–,inactive
CN1CN(c2ccccc2)C2(CCN(CCCC(=O)c3ccc(F)cc3)CC2)C1=O,–,inactive
C=C[C@H]1CN2CCC1C[C@H]2[C@H](O)c1ccnc2ccccc12 (stereo not given in full),–,inactive
C[C@]12CC[C@H](O)C[C@@H]1CC[C@@H]1[C@@H]2CC[C@]2(C)C(=O)CC[C@@H]12,–,inactive
Cc1c(N[C@@H](c2nnc(-c3ccc(C#N)cc3)o2)[C@H](C)O)ccc(C#N)c1Cl,–,inactive
OC(CNc1ccccc1)Cn1c2ccc(Br)cc2c2cc(Br)ccc21 (stereo not given),–,inactive
C[C@@H](CN1CCC2(CC1)C(=O)NCN2c1cccc(F)c1)NC(=O)c1ccc(Br)cc1,–,inactive
CC1CCCC(O)CCC/C=C/c2cc(O)cc(O)c2C(=O)O1 (stereo not given),–,inactive
CN1CCCCC1Cn1cc(C(=O)c2cc([N+](=O)[O-])ccc2I)c2ccccc21 (stereo not given),–,inactive
CC1=C[C@H]2O[C@@H]3C[C@H]4OC(=O)/C=C/C=C/C(=O)OCC/C(C)=C/C(=O)OC[C@@]2(CC1)[C@]4(C)[C@]31CO1,–,inactive
CN1Cc2c(ccc3c2OCO3)[C@@H]2[C@H]1c1cc3c(cc1C[C@@H]2O)OCO3,–,inactive
C/C=C(\C)C(=O)OC1C2C3(C)CCC(OC4CC(OC)C(OC5OC(C)C(O)C(OC)C5O)C(C)O4)CC3CCC23OC32CCC(C(C)=O)C2(C)C1OC(=O)/C(C)=C/C (stereo not given),2.09% [at 11.6 µM],–
Nc1ncnc2c1ncn2[C@@H]1O[C@@H]2COP(O)(=S)O[C@H]2[C@H]1O (stereo not given in full),0.0656% [at 11.6 µM],–
CO[C@H]1[C@H](O)[C@H](O[C@H]2CC[C@]3(C=O)C4CC[C@]5(C)[C@H](C6=CC(=O)OC6)CC[C@]5(O)C4CC[C@@H]3C2)O[C@@H](C)[C@@H]1O (stereo not given in full),–,inactive
C=C1C(=O)O[C@@H]2[C@H]3C(=C)[C@@H](O)C[C@H]3C(=C)C[C@@H](O)[C@@H]12,–,inactive
